# Reference: PubChem BioAssay
# Values joined by “and” are separate entries in the source; they are usually repeats but may differ in a detail not shown here. Identical values can stand only once. Results filed as inconclusive are left out. Active and inactive are the calls of the source.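 How the source made its calls, unless noted: active means thallium flux through the channel raised or lowered by more than 3 SD from vehicle-only wells, actives on both sides; inactive means the rest.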
# Columns and labels:
# [1] = Cy5 fluorescence interference with SSB-bound oligo, artefact control for HCV NS3 helicase inhibitor project, biochemical, NIH Clinical Collection, E. coli SSB (AID 743268; call rule not given here)
# [2] = test system: Hepatitis C virus NS3 helicase; experiment: HCV NS3 helicase inhibitors, primary screen, biochemical, fluorescence polarization, NIH Clinical Collection (AID 743270; call rule not given here); settings: NS3 helicase binding to Cy5-dT15 DNA, stronger effect = higher value, concentration not given here
# [3] = target: Single-stranded DNA-binding protein (Escherichia coli (strain K12)) (UniProt P0AGE0); experiment: E. coli SSB displacement from DNA, counter-screen for HCV NS3 helicase inhibitor project, biochemical, fluorescence polarization, NIH Clinical Collection (AID 743271; in the data active means inhibition above about 28%); settings: stronger effect = higher value, concentration not given here
# [4] = fluorescence interference in NS3h assay format, artefact control for HCV NS3 helicase inhibitor project, biochemical, NIH Clinical Collection (AID 743272; call rule not given here;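 further: HCV NS3 helicase with a Cy5 labelled single stranded DNA probe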); settings: fluorescence interference counterscreen, stronger effect = lower value
# [5] = modulation of C. elegans fzo-1 (AID 1259413; call rule not given here;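 further: fzo-1 mutant C. elegans worms in liquid wells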); settings: C. elegans fzo-1 modulator screen, mean read-out; stronger effect = higher value
# F380Y/beta1 = experiment: modulators of BK channel variants, profiling panel, selectivity assay, cell-based, U2OS BacMam, thallium flux, beta subunits (AID 1259406); settings: at 30 µM;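 further: initial slope of Thallos dye fluorescence rise after thallium is added; log ratio against the mean of 0.3% DMSO vehicle wells on the same plate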
# F380Y/beta4 = experiment: as above; settings: at 30 µM
# R275C/beta4 = experiment: as above; settings: at 30 µM
# R275C/Slo1WT/beta2 = experiment: as above; settings: at 30 µM
# [6] = growth inhibition of DIPG glioma cells, dose response, cell-based, SU-DIPG-XVII, MIPE5.0, CellTiter-Glo, qHTS (AID 1347060; cut-off not given, nearly all actives have AC50 up to about 26 µM); settings: SU-DIPG-XVII viability, CellTiter-Glo ATP luminescence
# [7] = viability loss in pontine glioma line – cell-based, SU-DIPG-XXV, MIPE5.0, CellTiter-Glo, qHTS, dose response (AID 1347065; cut-off not given, nearly all actives have AC50 up to about 26 µM;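 further: cells exposed to compound for 48 hours before ATP readout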); settings: CellTiter-Glo ATP luminescence
# [8] = JHH-DIPG-1 glioma cell viability, MIPE5.0 library, CellTiter-Glo luminescence, qHTS (AID 1347067; cut-off not given, nearly all actives have AC50 up to about 26 µM;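 further: cells exposed to compound for 48 hours before readout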); settings: JHH-DIPG-1 glioma viability, CellTiter-Glo ATP luminescence
# [9] = SU-DIPG-XXV glioma cell viability, MIPE5.0 library, qHTS (AID 1347068; cut-off not given, nearly all actives have IC50 up to about 30 µM)
# [10] = growth inhibition of DIPG glioma cells, dose response, cell-based, SU-DIPG-XIII, MIPE4.0, CellTiter-Glo, qHTS (AID 1347061; cut-off not given, nearly all actives have AC50 up to about 37 µM;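 further: cells exposed to compound for 48 hours before readout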); settings: SU-DIPG-XIII viability, CellTiter-Glo ATP luminescence
# [11] = target: ATP-dependent translocase ABCB1 (Homo sapiens) (UniProt P08183); experiment: MDR1 (ABCB1) efflux transporter inhibition, cell-based (AID 377; in the data active means fluorescence slope change above about 50%); settings: MDR1-expressing cells, fluorescent substrate accumulation slope; stronger effect = higher value; concentration not given here
# Sequence of ATP-dependent translocase ABCB1 (Homo sapiens) (P08183 whole entry, looked up): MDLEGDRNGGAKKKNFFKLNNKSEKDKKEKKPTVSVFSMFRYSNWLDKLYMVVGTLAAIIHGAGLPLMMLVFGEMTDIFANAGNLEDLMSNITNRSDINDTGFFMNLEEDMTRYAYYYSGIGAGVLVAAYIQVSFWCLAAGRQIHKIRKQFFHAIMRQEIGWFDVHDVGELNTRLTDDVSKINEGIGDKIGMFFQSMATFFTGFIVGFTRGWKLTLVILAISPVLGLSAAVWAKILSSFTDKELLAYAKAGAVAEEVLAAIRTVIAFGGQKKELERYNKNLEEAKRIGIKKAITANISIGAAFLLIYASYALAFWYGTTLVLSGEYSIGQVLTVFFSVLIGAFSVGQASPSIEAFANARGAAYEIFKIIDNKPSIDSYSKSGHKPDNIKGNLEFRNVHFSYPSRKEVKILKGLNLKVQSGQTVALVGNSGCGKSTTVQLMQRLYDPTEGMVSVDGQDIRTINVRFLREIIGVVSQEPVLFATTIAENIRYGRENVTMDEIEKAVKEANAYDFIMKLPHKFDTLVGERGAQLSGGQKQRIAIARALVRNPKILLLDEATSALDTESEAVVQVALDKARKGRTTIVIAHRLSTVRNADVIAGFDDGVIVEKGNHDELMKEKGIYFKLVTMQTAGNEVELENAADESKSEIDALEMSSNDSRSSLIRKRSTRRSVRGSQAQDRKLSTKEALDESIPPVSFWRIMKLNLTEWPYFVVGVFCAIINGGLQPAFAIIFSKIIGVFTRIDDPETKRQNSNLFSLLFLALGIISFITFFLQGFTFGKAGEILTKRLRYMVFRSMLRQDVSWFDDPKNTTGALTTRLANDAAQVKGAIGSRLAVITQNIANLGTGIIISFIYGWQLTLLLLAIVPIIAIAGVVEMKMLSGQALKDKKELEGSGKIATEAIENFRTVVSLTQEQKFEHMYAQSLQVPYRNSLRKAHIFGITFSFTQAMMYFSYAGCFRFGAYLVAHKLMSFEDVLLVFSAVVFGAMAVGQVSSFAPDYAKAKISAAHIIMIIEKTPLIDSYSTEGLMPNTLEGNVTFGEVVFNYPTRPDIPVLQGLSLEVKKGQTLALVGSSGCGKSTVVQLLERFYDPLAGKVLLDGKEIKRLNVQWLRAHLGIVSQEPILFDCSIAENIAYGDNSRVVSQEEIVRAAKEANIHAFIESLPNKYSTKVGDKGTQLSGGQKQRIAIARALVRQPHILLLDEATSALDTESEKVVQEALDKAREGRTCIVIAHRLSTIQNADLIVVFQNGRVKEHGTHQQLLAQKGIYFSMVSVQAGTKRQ
# [12] = reducers of polyQ inclusions in PC12 cells, cell-based, NGF-treated PC12, GFPQ80 (AID 1614); settings: PC12 NGF-treated GFP-polyQ80 inclusion reduction;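 further: lower means fewer inclusions and 0 means no inclusions at all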
# [13] = SU-DIPG-VI glioma cell viability, MIPE4.0 library, CellTiter-Glo luminescence, qHTS (AID 1347066; cut-off not given, nearly all actives have AC50 up to about 30 µM;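 further: cells exposed to compound for 48 hours before readout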); settings: CellTiter-Glo ATP luminescence
smiles,measurement,setting,value
NC(=O)OCCCc1ccccc1,fluorescence ratio,[1],1.07 (inactive)
same,inhibition,[2],0.4% (inactive)
same,inhibition,[3],-1.64% (inactive)
same,fluorescence ratio,[4],1.03 (inactive)
same,mean signal,[5],256 (inactive)
same,log fold change Tl+ flux,F380Y/beta1,0.00909 (inactive)
same,log fold change Tl+ flux,F380Y/beta4,0.0583 (inactive)
same,log fold change Tl+ flux,R275C/beta4,-0.0265 (inactive)
same,log fold change Tl+ flux,R275C/Slo1WT/beta2,0.0397 (inactive)
NN=C(N)N,outcome,[6],inactive
same,outcome,[7],inactive
same,outcome,[8],inactive
same,outcome,[9],inactive
CN1C(=O)COc2c(C(=O)NC3CN4CCC3CC4)cc(Cl)cc21 (stereo not drawn),fluorescence ratio,[1],1.03 (inactive)
same,inhibition,[2],2.77% (inactive)
same,inhibition,[3],3.75% (inactive)
same,fluorescence ratio,[4],1.02 (inactive)
same,mean signal,[5],219 (inactive)
same,outcome,[6],inactive
same,outcome,[10],inactive
same,outcome,[7],inactive
same,outcome,[9],inactive
same,log fold change Tl+ flux,F380Y/beta1,0.0287 (inactive)
same,log fold change Tl+ flux,F380Y/beta4,0.0243 (inactive)
same,log fold change Tl+ flux,R275C/beta4,-0.016 (inactive)
same,log fold change Tl+ flux,R275C/Slo1WT/beta2,-0.0098 (inactive)
CC[C@]1(O)CC[C@H]2[C@@H]3CCC4=CCCC[C@@H]4[C@H]3CC[C@@]21C,fluorescence ratio,[1],1.02 (inactive)
same,inhibition,[2],-2.77% (inactive)
same,inhibition,[3],1.44% (inactive)
same,fluorescence ratio,[4],1.02 (inactive)
same,log fold change Tl+ flux,F380Y/beta1,-0.128 (active)
same,log fold change Tl+ flux,F380Y/beta4,-0.128 (active)
same,log fold change Tl+ flux,R275C/beta4,0.243 (active)
same,log fold change Tl+ flux,R275C/Slo1WT/beta2,0.0508 (inactive)
C#CCN(C)[C@H](C)Cc1ccccc1,fluorescence slope change,[11],-18.7% (inactive)
same,fluorescence ratio,[1],0.95 (inactive) and 0.99 (inactive)
same,inhibition,[2],-5.15% (inactive) and -7.73% (inactive)
same,inhibition,[3],2.21% (inactive) and -4.29% (inactive)
same,fluorescence ratio,[4],0.9 (inactive) and 0.99 (inactive)
same,mean signal,[5],258 (inactive)
same,outcome,[6],inactive
same,outcome,[10],inactive
same,outcome,[7],inactive
same,outcome,[8],inactive
same,outcome,[9],inactive
same,log fold change Tl+ flux,F380Y/beta1,0.0474 (inactive)
same,log fold change Tl+ flux,F380Y/beta4,0.0201 (inactive)
same,log fold change Tl+ flux,R275C/beta4,-0.0396 (inactive)
same,log fold change Tl+ flux,R275C/Slo1WT/beta2,-0.00101 (inactive)
O=C(O)C(Cl)Cl,fluorescence ratio,[1],0.97 (inactive)
same,inhibition,[2],-0.4% (inactive)
same,inhibition,[3],0.67% (inactive)
same,fluorescence ratio,[4],0.96 (inactive)
same,mean signal,[5],259 (inactive)
same,log fold change Tl+ flux,F380Y/beta1,-0.0051 (inactive)
same,log fold change Tl+ flux,F380Y/beta4,-0.0155 (inactive)
same,log fold change Tl+ flux,R275C/beta4,-0.0167 (inactive)
same,log fold change Tl+ flux,R275C/Slo1WT/beta2,-0.0385 (inactive)
Oc1cc(Cl)ccc1Oc1ccc(Cl)cc1Cl,fluorescence ratio,[1],1.01 (inactive)
same,inhibition,[2],2.27% (inactive)
same,inhibition,[3],-0.48% (inactive)
same,fluorescence ratio,[4],0.91 (inactive)
same,mean signal,[5],192 (inactive)
same,log fold change Tl+ flux,F380Y/beta1,-0.302 (active)
same,log fold change Tl+ flux,F380Y/beta4,-0.429 (active)
same,log fold change Tl+ flux,R275C/beta4,0.0409 (inactive)
same,log fold change Tl+ flux,R275C/Slo1WT/beta2,-0.125 (active)
COc1ccc(C(=O)N2CCCC2=O)cc1,inclusion score,[12],2
same,outcome,[6],inactive
same,outcome,[10],inactive
same,outcome,[7],inactive
same,outcome,[13],inactive
same,outcome,[8],inactive
same,outcome,[9],inactive
CCCC(C)C1(CC)C(=O)N=C(S)NC1=O (stereo not drawn),inclusion score,[12],2
CCOC(=O)c1cncn1C(C)c1ccccc1 (stereo not drawn),log fold change Tl+ flux,F380Y/beta1,0.00176 (inactive)
same,log fold change Tl+ flux,F380Y/beta4,0.0301 (inactive)
same,log fold change Tl+ flux,R275C/beta4,-0.000383 (inactive)
same,log fold change Tl+ flux,R275C/Slo1WT/beta2,-0.0322 (inactive)
CC(C)c1cccc(C(C)C)c1O,fluorescence ratio,[1],0.96 (inactive)
same,inhibition,[2],-1.36% (inactive)
same,inhibition,[3],4.1% (inactive)
same,fluorescence ratio,[4],0.87 (inactive)
same,mean signal,[5],226 (inactive)
same,outcome,[6],inactive
same,outcome,[7],inactive
same,outcome,[13],inactive
same,outcome,[8],inactive
same,outcome,[9],inactive
same,log fold change Tl+ flux,F380Y/beta1,-0.0717 (inactive)
same,log fold change Tl+ flux,F380Y/beta4,-0.00471 (inactive)
same,log fold change Tl+ flux,R275C/beta4,-0.0411 (inactive)
same,log fold change Tl+ flux,R275C/Slo1WT/beta2,-0.0465 (inactive)
